Consider 5 compounds from PubChem BioAssay.

In test [1] the test system is Plasmodium falciparum Sir2 (PF13_0152, Sir2A). Put plainly: Plasmodium falciparum Sir2A binding compounds – biochemical, small-molecule microarray, 635 nm fluorescence, primary screen (AID 1098).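 Also: score merges spot fluorescence intensity with its signal-to-noise ratio.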 Particulars: fluorescence 635 nm, higher = more signal.
A short description of test [2]: probe aDKK1 binding to arrayed compounds – biochemical, biotinylated probe, 635/667 nm fluorescence, primary screen (AID 1099).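 Also: score merges 667nm spot fluorescence with signal to noise across triplicate slides.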 The note with it: small-molecule microarray, higher = more signal.
Test [3] is described as follows: probe aCHRDL2 binding to arrayed compounds – biochemical, biotinylated probe, 635/667 nm fluorescence, primary screen (AID 1100). The note with it: small-molecule microarray, higher = more signal.
A short description of test [4]: change in splice reporter luminescence, either direction, cell-based, HEK293, spliceosome inhibition project, primary screen (AID 1101).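 Also: HEK293 cells carrying a splicing-competent luciferase reporter gene; test concentration not given here.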 The note with it: HEK293 splicing luciferase reporter, 24 h, higher = more signal, called active from +8 up or from −8 down. For orientation: In a reporter assay the amount or activity of a reporter protein is the signal.
Test [5] deals with Fibroblast growth factor 10 (Homo sapiens) (UniProt O15520). Briefly: compounds binding fibroblast growth factor 10 – biochemical, small-molecule microarray, 635 nm fluorescence, primary screen (AID 1102). The note with it: FGF10 binding, fluorescence 635 nm, higher = more signal.
The subject of test [6] is glycogen synthase kinase-3 (GSK3A per assay name; protocol says GSK3B). Put plainly: compounds binding glycogen synthase kinase-3 – biochemical, small-molecule microarray, 635 nm fluorescence, GSK3A, primary screen (AID 1103). Also: the record names both GSK3A and GSK3B. The note with it: fluorescence 635 nm, higher = more signal.
In test [7] the target is Epidermal growth factor receptor (Homo sapiens) (UniProt P00533). Put plainly: compounds binding epidermal growth factor receptor – biochemical, small-molecule microarray, 635 nm fluorescence, primary screen (AID 1104).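 Also: score merges 667 nm emission intensity with spot signal to noise over triplicate slides.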 The note with it: EGFR binding, higher = more signal.
The target of test [8] is Follistatin-related protein 3 (Homo sapiens) (UniProt O95633). Briefly: compounds binding follistatin-related protein 3 – biochemical, small-molecule microarray, 635 nm fluorescence, primary screen (AID 1105).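 Also: score merges emission near 667 nm and signal to noise per printed spot across three slides.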 The note with it: FSTL3 binding, higher = more signal.
Test [9] has as its target Dickkopf-related protein 1 (Homo sapiens) (UniProt O94907). Briefly: small molecules binding DKK1 protein – biochemical, small-molecule microarray, 635 nm fluorescence scan, primary screen (AID 1106).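 Also: score merges emission near 667 nm with signal to noise over three replicate slides.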 Particulars: higher = more signal.
The test system of test [10] is Inhibin beta A chain (activin A). Put plainly: small molecules binding activin A – biochemical, small-molecule microarray, 635 nm fluorescence scan, primary screen (AID 1107).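 Also: mouse activin A protein probed at 4.33 µg/mL on printed slides; score merges bound-protein fluorescence near 667 nm with spot signal-to-noise.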 Particulars: INHBA, higher = more signal.
Test [11] concerns Human papillomavirus type 1a protein E7 (residues 44-93). Briefly: small molecules binding HPV E7 44-93 – biochemical, small-molecule microarray, residues 44-93, 635 nm fluorescence, primary screen (AID 1108).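 Also: E7 fragment applied at 1 µg/mL in TBST for 1 h at 4 C; score combines spot fluorescence with its signal to noise ratio.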 The note with it: fluorescence 635 nm, higher = more signal.
Test [12] in a line: hepatitis C replication reporter changes, two-sided – Huh7 cells, luciferase reporter, HCV replication inhibitor project, primary screen (AID 1109).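 Also: huh7 hepatoma cells harbouring a luciferase neomycin HCV replicon reporter; luciferase luminescence as measure of HCV replicon replication; test concentration not given here.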 The note with it: Huh7 HCV replicon luciferase reporter, 48 h; higher = more signal.
Test [13] addresses Left-right determination factor 2 (Homo sapiens) (UniProt O00292). Briefly: small molecules binding LEFTY2 protein – biochemical, small-molecule microarray, 635 nm fluorescence scan, primary screen (AID 1110). Particulars: higher = more signal.
Test [14] concerns the target Calmodulin-1 (Homo sapiens) (UniProt P0DP23). Briefly: small molecules binding calmodulin-1 with EGTA – biochemical, small-molecule microarray, Cy5-labelled CALM1, profiling panel (AID 1111).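 Also: labelled calmodulin applied in Tris saline Tween buffer holding calcium plus EGTA and DTT.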 Particulars: Cy5-CALM1 binding fluorescence, higher = more signal.
Test [15] shares this target. Briefly: small molecules binding Ca-loaded calmodulin-1 – biochemical, small-molecule microarray, Cy5-labelled CALM1, plus calcium, artefact control for SMM control-protein annotation, profiling panel (AID 1112).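 Also: score merges spot fluorescence with signal to noise from triplicate slides.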 The note with it: Cy5-CALM1 binding fluorescence, higher = more signal.
The nature of test [16]: probe aWnt5a binding to arrayed compounds – biochemical, biotinylated probe, 635/667 nm fluorescence, primary screen (AID 1113).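 Also: score merges 667 nm fluorescence intensity with signal-to-noise per printed feature.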 Particulars: small-molecule microarray, higher = more signal.
Test [17] is described as follows: probe aShh binding to arrayed compounds – biochemical, biotinylated probe, 635/667 nm fluorescence, primary screen (AID 1114).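 Also: probe is biotin-labelled aShh protein from a stem cell growth factor screen; measures binding of labelled protein to compounds printed on the slide; score merges feature fluorescence at 667 nm with signal-to-noise.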 Particulars: small-molecule microarray, higher = more signal.
A short description of test [18]: probe aNog binding to arrayed compounds – biochemical, biotinylated probe, 635/667 nm fluorescence, primary screen (AID 1115).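 Also: probe is biotinylated aNog protein used at 0.15 µg/mL for 1 h at 4 C; z-score combines 667 nm fluorescence of each spot with its signal to noise.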 Particulars: small-molecule microarray, higher = more signal.
Test [19] deals with Torsin-1A-interacting protein 1 (Homo sapiens) (UniProt Q5JTV8). Briefly: compound microarray binding of lysate hLAP1 – cell lysate, small-molecule microarray, COS7 lysate, 635/667 nm fluorescence, primary screen (AID 1116). The note with it: 635 nm fluorescence, higher = more signal.
The target of test [20] is Alpha-bungarotoxin (Bungarus multicinctus) (UniProt P60615). Briefly: compounds binding labelled alpha-BTX control protein – biochemical, small-molecule microarray, Alexa647 label, 635/667 nm fluorescence, artefact control for SMM control protein annotation, profiling panel (AID 1117). The note with it: alpha-BTX-A647 binding fluorescence, higher = more signal.

Activity calls are given as the source filed them.

Alpha-bungarotoxin (Bungarus multicinctus), sequence (P60615 whole entry, looked up): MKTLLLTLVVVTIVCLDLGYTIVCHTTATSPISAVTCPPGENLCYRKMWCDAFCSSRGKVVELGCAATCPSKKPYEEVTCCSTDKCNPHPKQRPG
Fibroblast growth factor 10 (Homo sapiens), sequence (O15520 whole entry, looked up): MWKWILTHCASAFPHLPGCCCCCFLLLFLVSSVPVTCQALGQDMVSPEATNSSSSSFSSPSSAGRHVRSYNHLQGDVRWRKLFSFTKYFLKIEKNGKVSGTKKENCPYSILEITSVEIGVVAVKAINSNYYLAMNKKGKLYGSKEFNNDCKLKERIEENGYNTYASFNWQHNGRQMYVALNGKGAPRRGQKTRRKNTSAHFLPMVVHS
Torsin-1A-interacting protein 1 (Homo sapiens), sequence (Q5JTV8 whole entry, looked up): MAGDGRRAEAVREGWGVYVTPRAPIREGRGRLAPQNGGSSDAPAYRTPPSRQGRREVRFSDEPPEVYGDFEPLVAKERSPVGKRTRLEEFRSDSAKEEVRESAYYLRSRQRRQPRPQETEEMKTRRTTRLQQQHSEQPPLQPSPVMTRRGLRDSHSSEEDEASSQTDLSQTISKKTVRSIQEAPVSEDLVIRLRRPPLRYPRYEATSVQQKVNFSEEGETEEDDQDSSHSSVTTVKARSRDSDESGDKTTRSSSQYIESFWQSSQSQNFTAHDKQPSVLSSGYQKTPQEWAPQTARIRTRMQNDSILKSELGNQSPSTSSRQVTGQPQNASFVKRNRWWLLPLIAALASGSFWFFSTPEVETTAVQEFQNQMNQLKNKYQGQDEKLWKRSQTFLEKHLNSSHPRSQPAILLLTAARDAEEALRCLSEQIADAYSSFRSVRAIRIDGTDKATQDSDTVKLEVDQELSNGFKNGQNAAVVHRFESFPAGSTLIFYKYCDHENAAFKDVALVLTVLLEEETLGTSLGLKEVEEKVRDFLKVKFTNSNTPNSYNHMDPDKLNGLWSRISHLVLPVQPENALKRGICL
Epidermal growth factor receptor (Homo sapiens), sequence (P00533 whole entry, looked up): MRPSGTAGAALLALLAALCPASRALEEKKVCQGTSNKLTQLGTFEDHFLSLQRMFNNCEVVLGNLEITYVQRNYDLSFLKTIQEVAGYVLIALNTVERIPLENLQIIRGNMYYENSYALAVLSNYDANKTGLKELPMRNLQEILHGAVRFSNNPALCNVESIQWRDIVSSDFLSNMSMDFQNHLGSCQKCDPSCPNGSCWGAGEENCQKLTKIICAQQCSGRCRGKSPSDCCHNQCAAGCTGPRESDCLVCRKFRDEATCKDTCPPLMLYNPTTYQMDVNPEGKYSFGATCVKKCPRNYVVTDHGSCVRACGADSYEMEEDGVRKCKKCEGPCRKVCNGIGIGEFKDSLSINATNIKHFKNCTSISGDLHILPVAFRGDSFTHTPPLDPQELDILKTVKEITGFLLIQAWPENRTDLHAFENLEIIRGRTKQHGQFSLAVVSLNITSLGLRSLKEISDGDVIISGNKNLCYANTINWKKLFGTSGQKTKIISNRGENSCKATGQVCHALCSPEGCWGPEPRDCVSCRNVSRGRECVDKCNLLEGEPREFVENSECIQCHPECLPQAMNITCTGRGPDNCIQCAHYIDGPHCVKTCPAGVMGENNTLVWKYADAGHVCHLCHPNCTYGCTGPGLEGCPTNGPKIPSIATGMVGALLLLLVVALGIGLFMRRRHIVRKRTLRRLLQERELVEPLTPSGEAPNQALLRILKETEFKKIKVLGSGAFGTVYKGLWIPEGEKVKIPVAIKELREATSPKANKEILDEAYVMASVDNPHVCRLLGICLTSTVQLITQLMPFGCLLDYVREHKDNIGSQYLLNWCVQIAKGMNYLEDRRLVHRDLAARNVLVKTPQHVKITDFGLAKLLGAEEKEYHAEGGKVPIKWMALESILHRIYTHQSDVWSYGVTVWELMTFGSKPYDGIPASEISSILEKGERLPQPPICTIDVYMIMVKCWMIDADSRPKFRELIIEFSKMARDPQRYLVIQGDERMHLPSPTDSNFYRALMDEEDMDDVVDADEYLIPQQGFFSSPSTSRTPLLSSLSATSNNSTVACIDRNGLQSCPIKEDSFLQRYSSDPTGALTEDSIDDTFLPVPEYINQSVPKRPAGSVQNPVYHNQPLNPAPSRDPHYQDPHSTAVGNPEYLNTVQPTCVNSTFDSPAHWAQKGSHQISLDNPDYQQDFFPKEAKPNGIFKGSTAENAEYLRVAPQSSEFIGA
Dickkopf-related protein 1 (Homo sapiens), sequence (O94907 whole entry, looked up): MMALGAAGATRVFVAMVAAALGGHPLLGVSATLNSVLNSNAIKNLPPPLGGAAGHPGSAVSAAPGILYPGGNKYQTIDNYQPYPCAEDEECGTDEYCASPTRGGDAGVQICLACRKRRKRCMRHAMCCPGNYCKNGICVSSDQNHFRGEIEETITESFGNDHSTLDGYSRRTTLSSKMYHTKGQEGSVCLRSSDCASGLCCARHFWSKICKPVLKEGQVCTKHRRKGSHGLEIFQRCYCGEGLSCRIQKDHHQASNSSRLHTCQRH
Left-right determination factor 2 (Homo sapiens), sequence (O00292 whole entry, looked up): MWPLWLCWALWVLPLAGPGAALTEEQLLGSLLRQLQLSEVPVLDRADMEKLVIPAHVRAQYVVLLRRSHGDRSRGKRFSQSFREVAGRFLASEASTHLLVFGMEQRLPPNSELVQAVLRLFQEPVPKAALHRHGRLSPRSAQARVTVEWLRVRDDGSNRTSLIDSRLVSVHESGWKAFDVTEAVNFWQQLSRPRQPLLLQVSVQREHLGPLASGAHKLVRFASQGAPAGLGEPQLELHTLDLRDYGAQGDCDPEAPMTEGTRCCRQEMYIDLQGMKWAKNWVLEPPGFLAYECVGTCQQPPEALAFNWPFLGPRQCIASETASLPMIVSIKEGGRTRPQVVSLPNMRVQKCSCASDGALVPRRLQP
Follistatin-related protein 3 (Homo sapiens), sequence (O95633 whole entry, looked up): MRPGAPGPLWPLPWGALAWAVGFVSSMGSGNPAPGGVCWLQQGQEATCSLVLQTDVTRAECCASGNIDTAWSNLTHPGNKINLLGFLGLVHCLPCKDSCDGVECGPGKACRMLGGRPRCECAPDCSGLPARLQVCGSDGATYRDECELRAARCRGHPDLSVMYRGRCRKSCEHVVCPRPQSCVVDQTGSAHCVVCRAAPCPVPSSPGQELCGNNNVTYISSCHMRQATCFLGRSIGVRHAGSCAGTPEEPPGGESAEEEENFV

For `C=CC[C@@]1(C(=O)N(C)C)N=C(c2ccc(OCCCO)cc2)O[C@@H]1c1ccccc1N=[N+]=[N-]`, the composite z-score in [1] worked out at 1.59; in test [2], 1.33; in test [3], 1.35; in [5], 0.826; in test [6] it was 1.2; in [7], 0.145. Besides, the composite z-score in test [8] stood at 0.884; in test [9], 0.368; in [10], 0.636; in test [11], 0.608; in [13], 0.232; in test [14], 2.66. Moreover, the composite z-score came out at 1.03 in test [15]; 0.0597 in [16]; 0.613 in test [17]; 2.21 in test [18]; 2.7 in test [19]; 2.95 in test [20]. In addition, the z-score in [4] was -1.2 (inactive); in [12] it was -1.08.
For `COc1ccc(CCNC(=O)[C@@]2(C)c3ccccc3C(=O)N(Cc3cc(F)cc(C(F)(F)F)c3)[C@H]2c2ccc(CO)cc2)cc1`, the composite z-score is 1.59 in test [1]; 0.362 in test [2]; 0.875 in [3]; 0.512 in [5]; -0.596 in [6]; -0.244 in test [7]. Besides, the composite z-score in test [8] is -0.972; in test [9] it was -0.434; in test [10] it was -0.0094; in test [11], 0.0404; in test [13], -0.454; in [14], 0.123. Further, the composite z-score in [15] is -0.183; in [16], -0.0944; in test [17], -0.0849; in test [18], 0.549; in test [19], -0.152; in test [20], -0.838. Moreover, the z-score in [4] is -1.23 (inactive); in [12] it was -0.928.
Regarding `COc1cc2c(cc1OC)CN(C(=O)[C@H]1[C@@H]3C(=O)O[C@@H](c4ccccc4)[C@@H](c4ccccc4)N3[C@@H](c3ccc(O)cc3)[C@]13C(=O)Nc1ccc(C#CCNC(N)=O)cc13)CC2`, the composite z-score was 1.11 in [1]; -0.0741 in [2]; 0.0306 in test [3]; 1.11 in [5]; -0.294 in test [6]; -0.0357 in test [7]. For the same compound, the composite z-score in [8] is 0.903; in test [9], 0.596; in [10] it was 0.544; in test [11], -0.208; in test [13] it was 0.264; in [14] it was -0.123. The composite z-score in test [15] was 0.0061; in test [16] it was -0.0403; in [17], 0.0141; in test [18] it was -0.198; in test [19], -0.0992; in test [20], -0.0782. Moreover, the z-score in test [4] is -0.996 (inactive); in [12] it was -0.145.
With `C#CCNC(=O)[C@H](Cc1ccccc1)NC(=O)CCC(=O)O`, the composite z-score in test [1] is -0.759; in test [2] it was -0.397; in test [3] it was -0.205; in [5], -0.688; in [6] it was -1.14; in [7] it was -0.659. Moreover, the composite z-score is -1.22 in [8]; -0.447 in test [9]; 0.735 in [10]; -0.665 in test [11]; -0.0677 in [13]; -1.48 in [14]. Moreover, the composite z-score was -0.834 in test [15]; -0.12 in test [16]; -0.214 in [17]; -0.501 in [18]; 0.409 in test [19]; -0.368 in test [20]. For the same compound, the z-score was -0.222 (inactive) in test [4] and -0.25 in test [12].
For `C=CCOC(=O)[C@H]1[C@@H]2C(=O)O[C@@H](c3ccccc3)[C@@H](c3ccccc3)N2[C@@H](c2ccc(OCCOC(=O)[C@H]3C[C@H]4C(=O)N5CCC[C@H]5C(=O)N4[C@H]3c3ccc(O)cc3)cc2)[C@]12C(=O)Nc1ccc(I)cc12`, the composite z-score in test [1] was 2.09; in test [2], 1.76; in [3] it was 1.42; in test [5], 1.47; in test [6] it was 1.37; in test [7], 0.429. In addition, the composite z-score in [8] stood at 1.42; in test [9], 1.97; in test [10] it was 1.41; in [11], 1.48; in [13] it was 1.52; in test [14] it was 1.22. Further, the composite z-score came out at 1.41 in test [15]; 0.547 in test [16]; 2.8 in [17]; 2.82 in test [18]; 2.74 in [19]; 2.81 in test [20]. The figures for the z-score in test [4] and in test [12] were -1.93 (inactive) and 0.56, respectively.
